Each structure is given as a SMILES string. The source made the active and inactive calls.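 How the source made its calls: active means inhibition above 20% together with a positive visual image hit; inconclusive means visual image hit but inhibition not above 20%; inactive means no visual image hit.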

Data on 40 compounds can be found in PubChem BioAssay.

This experiment can be described thus: inhibitors of TNFa-induced NFkB p65 translocation, primary screen, imaging, HUVEC, MLSMR starter and 10KST1 sets (AID 438).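 Further: compound added about 3h40 before a 20 min TNFalpha stimulation.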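 On inhibition: signal is the nuclear over cytoplasmic p65 intensity ratio per well.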 Particulars: HUVEC TNFa-induced p65 nuclear translocation; cell count: measured here: nuclei count (cytotoxicity indicator), at 2.08 µM; inhibition: at 2 µM, stronger effect = higher value, 0% TNFa-plus-vehicle, 100% no-TNFa wells.
Turning to `CCCNC(=O)NC1C(NC(=O)NCCC)N(C)C(=O)N1C` (stereo not given), the cell count was found to be 551 and the inhibition is -0.3% (inactive).

As for `COc1ccccc1NC(=O)C(C)NS(=O)(=O)c1ccc(F)cc1` (stereo not given), the inhibition was 2.8% (inactive) and the cell count came out at 331.

On to `Cc1oc(-c2ccccc2F)nc1CS(=O)(=O)CC(=O)N1CCN(Cc2ccccc2)CC1`, for which the cell count was found to be 853 and the inhibition was -4% (inactive).

On to `CCCOC(=O)c1[nH]c2c(c1C)C(=O)CC(c1ccc(OC)c(OC)c1)C2` (stereo not given), for which the inhibition is -2.8% (inactive) and the cell count is 235.

In the case of `N#Cc1c(-c2ccccc2)nc(N2CCCCCC2)[nH]c1=O`, the inhibition was -6.1% (inactive) and the cell count was determined as 379.

As for `CCOc1ccc(-n2cc(C(=O)N3CCN(C)CC3)c3cc(OC)c(OC)cc3c2=O)cc1`, the cell count stood at 393 and the inhibition was 8.8% (inactive).

Regarding `Cc1ccc(CCNC(=O)C2CCCN(S(=O)(=O)c3cnc[nH]3)C2)cc1` (stereo not given), the cell count is 603 and the inhibition was -0.2% (inactive).

With `Cc1cnc(C(=O)Nc2nnc(C(C)C)s2)cn1`, the inhibition is -8.8% (inactive) and the cell count was 569.

As to `COc1ccccc1NC(=O)Cn1nnc(-c2ccccc2NC(=O)c2ccco2)n1`, the inhibition is 6.2% (inactive) and the cell count turned out to be 317.

With `O=C1CCc2cc(S(=O)(=O)N3CCC(C(=O)NCc4ccccn4)CC3)ccc2N1`, the inhibition is 0% (inactive) and the cell count came to 599.

Turning to `COc1ccc(OCCSc2nc3ccccc3n2CC(=O)O)cc1`, the cell count came to 321 and the inhibition is -9.2% (inactive).

For the compound `Cc1cccc(C(OC(=O)c2ccco2)C(=O)NCc2ccccc2)n1` (stereo not given), the inhibition is -15.3% (inactive) and the cell count was determined as 724.

As to `CCCCN(CC)CCNC(=O)c1cc2c(C)nc3ccccc3c2o1`, the inhibition is 0.3% (inactive) and the cell count stood at 656.

In the case of `O=C(NC1CCCC1)C(c1ccco1)N(Cc1ccccc1)C(=O)c1csnn1` (stereo not given), the inhibition is 5.4% (inactive) and the cell count amounted to 426.

`CC(C)(C)NC(=O)NC(=O)COc1ccccc1C#N`: the inhibition is -28.2% (inactive) and the cell count came out at 432.

Consider `COc1cccc2cc(C(=O)C3=C(O)C(=O)N(CCCN4CCOCC4)C3c3ccncc3)oc12` (stereo not given), for which the inhibition is 0.9% (inactive) and the cell count was 463.

Turning to `CCOC(=O)N1CCN(c2cc(=O)n(-c3ccccc3Cl)c(=O)[nH]2)CC1`, the inhibition is -7.4% (inactive) and the cell count was 553.

With `Cn1nnnc1SCC(=O)N1CCN(c2cccc(Cl)c2)CC1`, the cell count amounted to 360 and the inhibition is -2.9% (inactive).

Regarding `CCOc1ccccc1OCC(=O)NCc1ccco1`, the inhibition is -3.4% (inactive) and the cell count amounted to 375.

Regarding `CCN1C(=O)C(C(=O)Nc2ccc(OC)cc2)C2CC1(C)Oc1ccccc12` (stereo not given), the cell count turned out to be 489 and the inhibition was 4.3% (inactive).

Take `O=C(Nc1ccc(Cl)cn1)c1cccnc1`: the cell count stood at 340 and the inhibition is -8% (inactive).

Take `CCOC(=O)CSc1nc2c(c(-c3ccc(C)o3)c1C#N)CCCC2`: the inhibition was -4.4% (inactive) and the cell count worked out at 430.

Turning to `CCn1c(Cc2ccccc2)nnc1SCC(=O)Nc1cc(C)on1`, the cell count was 629 and the inhibition was -3.3% (inactive).

For the compound `Cn1c(=O)[nH]c(=O)c2[nH]c(NCCCN3CCOCC3)nc21`, the cell count was found to be 572 and the inhibition is 4.8% (inactive).

Consider `CC1CCN(Cc2nc3c(c(=O)n(C)c(=O)n3C)n2Cc2cccc3ccccc23)CC1`, for which the cell count came to 703 and the inhibition is -22.3% (inactive).

As to `Fc1cccc2sc(N3CCOCC3)nc12`, the inhibition is -8.3% (inactive) and the cell count came to 255.

With `Cc1cc(NC(=O)CSc2nc3c(c(=O)n2Cc2ccccc2)SC(C)C3)no1` (stereo not given), the cell count worked out at 554 and the inhibition is 8% (inactive).

On to `Clc1ccc(CSc2nnc(Cn3cnc4ccccc43)o2)cc1`, for which the cell count is 618 and the inhibition was -2.5% (inactive).

Regarding `O=C1c2ccccc2NC2CCCCCN12` (stereo not given), the cell count came out at 445 and the inhibition was -2.1% (inactive).

In the case of `CCOc1ccc(-c2cc(C(=O)N3CCN(c4ccccn4)CC3)c3ccccc3n2)cc1`, the cell count is 619 and the inhibition is 7.9% (inactive).

Consider `COc1ccc(Cn2nnnc2C(c2cccs2)N2CCOCC2)cc1` (stereo not given), for which the cell count was 572 and the inhibition was -4.8% (inactive).

As for `CN1C(=O)CC(N2CCC(C(N)=O)(N3CCCCC3)CC2)C1=O` (stereo not given), the cell count came out at 540 and the inhibition was 5.4% (inactive).

As for `CC1CCCN(C(=O)c2cc3c(-c4ccc(Cl)cc4)nn(C)c3s2)C1` (stereo not given), the inhibition was -1.7% (inactive) and the cell count is 749.

Regarding `CCN1CCN(Cc2nc3c(c(=O)[nH]c(=O)n3C)n2Cc2ccccc2Cl)CC1`, the inhibition was 1% (inactive) and the cell count came to 584.

Turning to `CS(=O)(=O)c1ccc2nc(NC(=O)C3C4C=CC(C4)C3C(=O)O)sc2c1` (stereo not given), the inhibition is 12.5% (inactive) and the cell count amounted to 475.

For the compound `NC(=O)c1c(NC(=O)CN2CCCC2)sc2c1CCCC2`, the inhibition is 3% (inactive) and the cell count was 577.

For `CCOc1ccc(C(=O)CN2CCN(S(=O)(=O)c3ccc(OC)cc3)CC2)cc1`, the inhibition is -2.9% (inactive) and the cell count came to 599.

As to `O=C1NC(=O)C(CC(=O)N(Cc2ccco2)C2(C(=O)NC3CCCC3)CCCCC2)N1` (stereo not given), the inhibition was -7.4% (inactive) and the cell count came out at 670.

As for `COCCn1c(SCC(=O)Nc2cccc(OC)c2)nnc1-c1ccc(Cl)cc1`, the inhibition is 6.7% (inactive) and the cell count was determined as 467.

For the compound `CN(C)c1nc(Oc2ccc(=O)n(C)n2)nc(N2CCOCC2)n1`, the inhibition is 0.5% (inactive) and the cell count worked out at 306.
